According to the supplement of paper PMC13380429:

Tests used:
[1] = tested on: Vero E6 infected with SARS-CoV-2; test: morphology score (similarity to uninfected cells); higher = more like uninfected cells; conditions: 24 h
[2] = tested on: Vero E6 infected with SARS-CoV-2; test: SARS-CoV-2 infection rate relative to infected DMSO; higher = more infection, active = 60 or less; conditions: 24 h

Row | Structure (SMILES) | morphology score [1] | SARS-CoV-2 infection rate [2]
1 | Cc1c(NC(=O)OC[C@@H]2COCCN2)cn2ncnc(Nc3ccc4c(cnn4Cc4cccc(F)c4)c3)c12 (0.833333 µM) | -0.105 | 102% (inactive)
2 | CON(C)C(=O)[C@H](O)[C@H](Cc1ccccc1)NC(=O)c1cc2cc(Cl)ccc2[nH]1 (10 µM) | 0.109 | 109% (inactive)
3 | N=C(N)c1ccc(-c2ccc(-c3ccc(C(=N)N)cc3)o2)cc1 [furamidine] (10 µM) | -0.436 | 98% (inactive)
4 | CO[C@H]1/C=C\C=C(/C)C(=O)NC2=CC(=O)C(NCCN(C)C)=C(C[C@@H](C)C[C@H](OC)[C@H](O)[C@@H](C)/C=C(\C)[C@@H]1OC(N)=O)C2=O [alvespimycin] (10 µM) | 0.255 | 91% (inactive)
5 | CC(O)CN1CCN(CC(=O)[O-])CCN(CC(=O)[O-])CCN(CC(=O)[O-])CC1.[Gd+3] (stereo not drawn) [gadoteridol] (10 µM) | -0.0781 | 108% (inactive)
6 | Cc1nc2ccc(Oc3ccc(F)cc3)cc2c(=O)n1C[C@H]1CCCN(C(C)C)C1 (10 µM) | 0.295 | 76% (inactive)
7 | CN(C)CCc1c[nH]c2ccc(Cn3cncn3)cc12 [rizatriptan] (10 µM) | -0.00598 | 114% (inactive)
8 | CC(=O)[C@H]1CC[C@H]2[C@@H]3C[C@H](C)C4=CC(=O)CC[C@]4(C)[C@H]3[C@@H](O)C[C@]12C [medrysone] (10 µM) | 0.0629 | 106% (inactive)
9 | COc1ccccc1N1CCN(CCCNc2cc(=O)n(C)c(=O)n2C)CC1 [urapidil] (10 µM) | 0.088 | 101% (inactive)
10 | COc1cc(-n2cnc3cc(-c4ccc(Cl)cc4)sc3c2=O)ccc1OCCN1CCCC1 (10 µM) | 0.52 | 53% (active)
11 | O=c1ccc2cc(O[C@@H]3O[C@H](CO)[C@@H](O)[C@H](O)[C@H]3O)c(O)cc2o1 [esculin] (10 µM) | 0.15 | 111% (inactive)
12 | CCCCC[C@H](O)/C=C/[C@H]1[C@H](O)CC(=O)[C@@H]1C/C=C\CCCC(=O)O [dinoprostone] (10 µM) | 0.144 | 95.5% (inactive)
13 | C[C@]12CC[C@@H]3c4ccc(O)cc4CC[C@H]3[C@@H]1CC[C@@H]2OC(=O)CCC1CCCC1 [estradiol-cypionate] (10 µM) | -0.002 | 99% (inactive)
14 | CC[N+](CC)(CC)CCOc1cccc(OCC[N+](CC)(CC)CC)c1OCC[N+](CC)(CC)CC [gallamine-triethiodide] (10 µM) | -0.128 | 112% (inactive)
15 | COc1cc2nccc(Oc3ccc(NC(=O)C4(C(=O)Nc5ccc(F)cc5)CC4)cc3)c2cc1OC [cabozantinib] (0.833333 µM) | 0.329 | 97.5% (inactive)
16 | N=C(N)c1ccc(N2CCN(C3CCN(CC(=O)O)CC3)CC2)cc1 (10 µM) | -0.0825 | 106% (inactive)
17 | Oc1cc(CNC(=S)/C=C/c2cc(O)c(O)c(Br)c2)cc(O)c1O (0.833333 µM) | 0.194 | 104% (inactive)
18 | CC(=O)O[C@]1(C(C)=O)CC[C@H]2[C@@H]3CCC4=CC(=O)CC[C@]4(C)[C@H]3CC[C@@]21C [hydroxyprogesterone-acetate] (10 µM) | 0.0136 | 104% (inactive)
19 | CC1=C(/C=C/C(=C/C=C/C(C)=C/C(=O)O)c2ccc(C)cc2)C(C)(C)CCC1 (10 µM) | 0.171 | 106% (inactive)
20 | O=C(O)Cc1sc(-c2ccccc2)nc1-c1ccc(Cl)cc1 [fentiazac] (10 µM) | 0.0803 | 100% (inactive)
21 | C#C[C@]1(O)CC[C@H]2[C@@H]3CCc4cc(O)ccc4[C@H]3CC[C@@]21C (10 µM) | 0.128 | 102% (inactive)
22 | CSc1ccccc1Nc1nc(N2CCNCC2)nc2c(NCC3CC3)ncnc12 (0.833333 µM) | 0.166 | 101% (inactive)
23 | CC(C)CCC[C@@H](C)[C@H]1CC[C@H]2[C@@H]3CC=C4C[C@@H](O)CC[C@]4(C)[C@H]3CC[C@]12C [cholesterol] (10 µM) | 0.178 | 98% (inactive)
24 | CCC[C@H](NC(=O)[C@@H]1[C@H]2CCC[C@H]2CN1C(=O)[C@@H](NC(=O)[C@@H](NC(=O)c1cnccn1)C1CCCCC1)C(C)(C)C)C(=O)C(=O)NC1CC1 [telaprevir] (10 µM) | 0.229 | 106% (inactive)
25 | OC(CCN1CCCCC1)(c1ccccc1)C1CCCCC1 (stereo not drawn) [trihexyphenidyl] (10 µM) | 0.167 | 92% (inactive)
26 | C[C@@H]1CN(Cc2ccc(F)cc2)CCN1C(=O)COc1ccc(Cl)cc1NC(N)=O (10 µM) | -0.0461 | 112% (inactive)
27 | CCCCNC(=O)[C@@H]1Cc2ccccc2N1C(=O)[C@@H](N)CC [butabindide] (10 µM) | 0.203 | 86.5% (inactive)
28 | COc1c(-c2ccc3cc(NS(C)(=O)=O)ccc3c2)cc(-n2ccc(=O)[nH]c2=O)cc1C(C)(C)C [dasabuvir] (10 µM) | 0.123 | 106% (inactive)
29 | CC[C@H]1OC(=O)[C@@](C)(F)C(=O)[C@H](C)[C@@H](O[C@@H]2O[C@H](C)C[C@H](N(C)C)[C@H]2O)[C@](C)(OC)C[C@@H](C)C(=O)[C@H](C)[C@H]2N(CCCCn3cc(-c4cccc(N)c4)nn3)C(=O)O[C@]12C [solithromycin] (10 µM) | 0.351 | 104% (inactive)
